Shiga toxin inh: blocks Shiga toxin action in Vero cells | Vero cells, Shiga toxin protein synthesis inhibition reporter | actives 9.2% (n = 290,000) | inhibition, % at 38.7 µM; in the data active means inhibition mostly above about 28%, no sharp cut-off; inactive means mostly below about 43%; further: 0% is about no effect
NS1 function inh: blocks influenza NS1 protein function | Potency, µM (top dose mostly 46.1 µM), inactives show top-dose activity, positive = more growth | actives 0.4% (n = 270,000) | AID 2326; calls by dose curve; further: potency means the concentration at half of the fitted maximal effect; actives are rising curves; nearly all actives have a fitted effect of over 50% in size
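Compounds were scored for reversing the slow growth caused by influenza A NS1 in S. cerevisiae, measured by optical density at 600 nm. Assay medium contained 2% galactose at pH 6.0; NS1-free yeast of the same strain were the positive control.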
AmpC detergent: AmpC beta-lactamase inhibition with detergent present; P00811; AmpC hydrolysis of nitrocefin, absorbance 480 nm, 0.01% Triton; Potency, µM (doses to about 114 µM), for the others: top-dose activity change, negative = inhibition, most hits filed as inhibitors; actives 0.041% (n = 370,000); AID 485294;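 further: potency means the concentration at half of the fitted maximal effect; 0% = no-compound wells and -100% = no-enzyme wells; nearly all actives have a fitted effect of over 25% in size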
Target sequence (P00811 whole entry, looked up): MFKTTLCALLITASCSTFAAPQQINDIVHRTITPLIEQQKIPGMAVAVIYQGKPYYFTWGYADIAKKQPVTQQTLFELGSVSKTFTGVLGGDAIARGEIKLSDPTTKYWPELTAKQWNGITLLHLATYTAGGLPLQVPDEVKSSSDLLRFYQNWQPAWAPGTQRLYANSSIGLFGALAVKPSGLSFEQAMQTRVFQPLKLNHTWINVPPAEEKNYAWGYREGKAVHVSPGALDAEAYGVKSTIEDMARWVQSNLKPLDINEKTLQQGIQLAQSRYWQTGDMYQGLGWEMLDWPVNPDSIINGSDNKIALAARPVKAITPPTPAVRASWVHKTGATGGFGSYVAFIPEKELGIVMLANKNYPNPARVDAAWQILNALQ
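AmpC (5.3 nM in the dispensed reagent) in 20 mM phosphate pH 7.0 with 0.01% (detergent screen) or 0.0001% Triton X-100 was preincubated with compounds for 15 min at room temperature. Nitrocefin was then added from an 800 uM solution, and hydrolysis was followed at 480 nm.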
AmpC no deterg: inhibitors of E. coli AmpC beta-lactamase without detergent | AID 485341 | AmpC nitrocefin hydrolysis, absorbance 480 nm, 0.0001% Triton | P00811 | Potency, µM (titrated, usually from 57.1 µM), without a hit: top-dose activity change, negative = inhibition, actives largely listed as inhibitors | actives 0.52% (n = 330,000);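 further: potency means the concentration at half of the fitted maximal effect; plate controls were no compound for no effect and no enzyme for full effect; nearly all actives have a fitted effect of over 20% in size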
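AmpC (5.3 nM in the dispensed reagent) in 20 mM phosphate pH 7.0 with 0.01% (detergent screen) or 0.0001% Triton X-100 was preincubated with compounds for 15 min at room temperature. Nitrocefin was then added from an 800 uM solution, and hydrolysis was followed at 480 nm.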
Cycloheximide cs: counter-screen hit for Shiga toxin inhibitors, cycloheximide; cell reporter, cycloheximide protein synthesis inhibition counterscreen; max response, %; actives 12% (n = 300,000); in the data active means max response mostly above about 13%, no sharp cut-off; inactive means mostly below about 14%; further: read at 38.3 µM for the half of the compounds with a filed dose; 0% is about no effect
Active calls of the source: *; ? = inconclusive; · = no result shown; [ ] = dose if it differs, or a comment. The sample as a whole holds a higher share of hits than the screen did. Unless noted, the call rests on the fitted dose curve; in most records, active means well fitted curve in the direction sought with a large enough effect; inconclusive means small, poorly fitted or top-dose-only effect, or another doubt; inactive means no such curve, though single readings can be large; an effect the other way counts as inactive or inconclusive.

SMILES	Shiga toxin inh	NS1 function inh	AmpC detergent	AmpC no deterg	Cycloheximide cs
COc1ccc(N2CCN(c3ncnc4scc(-c5ccc(C)cc5)c34)CC2)cc1	-2.6	7.4%	-9.2%	17.0%	-2.3
CC(C)CCNC(=O)c1cn(C)c2ccc(S(=O)(=O)N3CCOCC3)cc2c1=O	·	·	3.5%	·	·
COn1c(-c2ccc(C)cc2)nc2ncccc21	30.4	-7.0%	-2.8%	1.4%	20.9*
O=C(NCc1ccccc1F)Nc1ccc([N+](=O)[O-])cc1	35.2*	·	0.7%	-41.4%	17.6
Cc1ccc(C(=O)NCC(=O)OCC(=O)NCC(F)(F)F)cc1	-5.5	·	-11.5%	-10.1%	17.6*
COc1ccc(NC(c2ccccc2)P(=O)(Oc2ccccc2)Oc2ccccc2)cc1 (stereo not drawn)	-2.6	-6.6%	-5.2%	-24.7%	10.6*
Cc1nc(SCC(=O)Nc2ccccn2)n[nH]1	-6.6	2.6%	-5.9%	0.3%	7.3
C#CCn1c(=NC(=O)c2ccc(Br)s2)sc2cccc(OC)c21	72.7*	14.4%	?	1.41µM*	19.4*
COCCCNC(=O)c1ccc2c(c1)ncn2-c1ccc(C)cc1C	-2.9	-7.9%	?	19.2%	-1.4
Cc1nc2c(sc3nc4c(cc32)COC(C)(C)C4)c(=O)o1	-3.1	16.0%	3.2%	-10.1%	5.2
O=C(CN1CCCCCC1)N/N=C/c1cccc(Cl)c1	-3.3	10.2%	?	-7.9%	27.2
COc1ccc(OC)c(CNc2nc3ccc(C)cc3n3nnnc23)c1	·	·	0.3%	·	·
CCC(C)(C)c1ccc2c(c1)C(=O)c1ccccc1C2=O	36.7*	-17.0%	-14.8%	-19.2%	61.7*
COc1cccc(CNC(=O)CSc2n[nH]c(-c3ccccc3Cl)n2)c1	·	·	20.2%	·	·
O=[N+]([O-])c1cccc(/C=N/N2CCN(Cc3ccccc3)CC2)c1	82.6*	·	-10.7%	-11.6%	27.4*
CCOc1ccc(-n2nc3ccc(NC(=O)COc4ccccc4)cc3n2)cc1	·	·	13.1%	·	·
CCc1ccc(NC(=O)C(CC)n2nnc(C(=O)OC)c2C(=O)OC)cc1 (stereo not drawn)	·	·	18.5%	·	·
COc1cc(S(=O)(=O)N2CCn3cccc3C2C)ccc1NC(C)=O (stereo not drawn)	·	·	·	0.2%	·
Cc1ccc(C(=O)OCc2nc3ccccc3s2)o1	·	·	?	-29.2%	·
O=C(CNC1CCCC1)Nc1ccc(N2CCCCCC2)cc1	82.8*	·	-15.1%	-6.8%[11.4 µM]	56.4*
Cc1cccc(-n2ncc3c(NCc4cccs4)ncnc32)c1	114.4*	-48.9%	?	-14.3%	22.6*
O=C(CSc1nc2ccccc2o1)Nc1nc2ccccc2s1	48.7*	-5.1%	-13.0%	-25.1%	43.5*
C/C(CC(=O)Nc1ccc(F)cc1F)=N\NC(=O)C(=O)N1CCCCC1	64.6*	-3.6%	?	-10.0%	40.2*
O=C(COc1ccccc1F)Nc1nnc(SCc2cc(=O)n3ccccc3n2)s1	·	·	12.7%	·	·
COc1cc(OC)c(C(=O)Nc2cccc(C(C)=O)c2)cc1OC	25.2	1.8%	-6.2%	29.0%	18.9*
SMILES	Shiga toxin inh	NS1 function inh	AmpC detergent	AmpC no deterg	Cycloheximide cs
Cc1ccc(C(=O)Cn2cnc3ccccc3c2=O)cc1	75.7*	-12.8%	?	-35.3%	30.4*
CCC(=O)Nc1cccc(-c2cc3ccccc3oc2=O)c1	82.6*	-34.0%	-3.2%	-10.7%	60.6*
Cc1ccc(NC(=O)CN(C)S(=O)(=O)c2cccs2)cc1C	89.9*	11.7%	-2.4%	-17.1%	35.0*
Cc1sc(NC(=O)c2ccco2)c(C(c2cccnc2)N2CCN(C)CC2)c1C (stereo not drawn)	-10.4	-11.4%	-2.7%	41.7%	-0.9
Cc1cccc(NC(=O)N2CCCC2)c1	25.4	-3.2%	5.4%	-14.3%	6.3
C/C=C(/CC[C@@H](C)[C@H]1CCC2C3=CC[C@H]4[C@H](C)[C@@H](O)CC[C@]4(C)C3CC[C@@]21C)C(C)C (stereo partly drawn)	6.6	·	·	·	-1.8
CCN(CC)C(=O)CCSc1nnc(-c2ccco2)o1	37.0	·	3.2%	3.3%	29.9*
CC(C)(C)c1cc(NCCCn2ccnc2)n2ncc(-c3ccccc3)c2n1	67.3*	0.2%	10.8%	185.7%	36.6*
CCc1ccc(OCC(=O)NCc2ccco2)c(Br)c1	106.5*	-48.5%	-8.4%	-3.6%	40.2*
c1cc(-c2nc3ccccc3o2)nc(-c2nc3ccccc3o2)c1	·	1.6%	·	·	·
COc1cccc(NC(=O)N2CCN(C(=O)C(Cc3ccc(OC)c(OC)c3)NC(C)=O)CC2)c1 (stereo not drawn)	2.9	-5.4%	?	-9.9%	-2.5
O=C(O)/C=C/C(=O)Nc1ccccc1SC(F)(F)F	10.2	8.5%	?	-12.5%	-1.9
CCOC(=O)c1cc2c(ccn2C)n1CC(=O)N1CCN(c2ccccc2)CC1	8.3	?	31.6µM*	60.9%	3.0
O=C(O)CCCc1ccc2ccccc2c1	·	-13.2%	·	·	·
COc1ccccc1CN=C1Nc2ccccc2CS1	81.8*	·	?	-43.9%	29.9*
C/C(=N/NC(=O)c1ccc2c(c1)OCO2)c1cccc(NC(=O)C(C)(C)C)c1	60.1	-10.0%	-16.9%	-16.5%	21.2
Cn1ncc(Cl)c1C(=O)N1CCN(c2ccc(Cl)c(Cl)c2)CC1	1.0	-38.1%	3.5%	180.7%	10.3
CCCCCOc1ccc(Cn2c(=O)oc3ccccc32)cc1	·	·	10.4%	·	·
CCOC(=O)N1CCN(C(=O)CS(=O)(=O)c2cn(Cc3ccc(Cl)cc3)c3ccccc23)CC1	14.2	6.8%	?	?	-0.2
Cc1ccc(-c2csc3nc[nH]c(=S)c23)cc1	4.7	2.2%	4.5%	4.0%	3.2
O=C(/C=C/c1ccc2c(c1)OCCCO2)c1ccccc1O	170.6*	-32.5%	-8.8%	-14.3%	77.9*
Cc1ccccc1C(=O)N(Cc1ccc(N(C)C)cc1)Cc1ccco1	·	·	8.2%	·	·
COc1cccc(COc2ccc3c(C)cc(=O)oc3c2)c1	79.4*	-6.5%	-4.1%	-2.5%	30.7*
Cc1cc(=O)oc2cc(OCCc3ccccc3)ccc12	82.7*	-62.9%	-4.8%	1.7%	41.8*
CCCCc1ccc(NC(=O)CSc2nc(=O)n(CCCN3CCOCC3)c3c2CCC3)cc1	·	·	?	201.9%	·
SMILES	Shiga toxin inh	NS1 function inh	AmpC detergent	AmpC no deterg	Cycloheximide cs
CCn1c(/C=C/c2ccccc2)nc2ccccc2c1=O	19.3	-35.1%	-10.6%	12.8%	2.3
Cc1cccc(C(=O)NC2(C(F)(F)F)N=C(c3ccccc3)N(Cc3ccccc3)C2=O)c1 (stereo not drawn)	·	·	-1.6%	·	·
CCOC(=O)Cn1cnc2c(sc3nc(C)cc(C)c32)c1=O	16.5	2.8%	-9.8%	-5.5%	20.4*
CCC(=O)Nc1cccc(NC(=S)NC(=O)c2ccccc2C)c1	71.8*	·	1.8%	-21.3%	47.8*
O=S(=O)(c1ccc2ccccc2c1)N1CCN(C(=S)Nc2ccc(F)c(Cl)c2)CC1	14.3	-6.4%	3.2%	-22.1%	-1.6
O=S(=O)(O)c1c(NS(=O)(=O)c2ccccc2)ccc2ccccc12	10.5	·	·	·	3.6
Cc1cc(C(=O)COc2ccc(-c3nnco3)cc2)c(C)n1Cc1ccccc1	20.9	-1.5%	?	-0.4%	17.4*

Compound activity: PubChem BioAssay, National Center for Advancing Translational Sciences (NCATS)
